Bioassay records from PubChem BioAssay.
Many of the other results were omitted from the sample, so hits are more common in it than they were.
RBX1-CUL1 inh: inhibitors of human ROC1-CUL1 ubiquitin ligase activity; inhibition, % at 10 µM; AID 1347404; P62877+Q13616; in vitro K48 di-Ub FRET, acceptor:donor ratio, 45 min; 140,000 tested, 0.6% active; in the data active = inhibition above about 25%
Target sequence (P62877 whole entry, looked up): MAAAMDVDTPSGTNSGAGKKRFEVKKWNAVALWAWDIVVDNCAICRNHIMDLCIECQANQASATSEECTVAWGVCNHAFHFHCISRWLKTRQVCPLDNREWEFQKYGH
Target sequence (Q13616 whole entry, looked up): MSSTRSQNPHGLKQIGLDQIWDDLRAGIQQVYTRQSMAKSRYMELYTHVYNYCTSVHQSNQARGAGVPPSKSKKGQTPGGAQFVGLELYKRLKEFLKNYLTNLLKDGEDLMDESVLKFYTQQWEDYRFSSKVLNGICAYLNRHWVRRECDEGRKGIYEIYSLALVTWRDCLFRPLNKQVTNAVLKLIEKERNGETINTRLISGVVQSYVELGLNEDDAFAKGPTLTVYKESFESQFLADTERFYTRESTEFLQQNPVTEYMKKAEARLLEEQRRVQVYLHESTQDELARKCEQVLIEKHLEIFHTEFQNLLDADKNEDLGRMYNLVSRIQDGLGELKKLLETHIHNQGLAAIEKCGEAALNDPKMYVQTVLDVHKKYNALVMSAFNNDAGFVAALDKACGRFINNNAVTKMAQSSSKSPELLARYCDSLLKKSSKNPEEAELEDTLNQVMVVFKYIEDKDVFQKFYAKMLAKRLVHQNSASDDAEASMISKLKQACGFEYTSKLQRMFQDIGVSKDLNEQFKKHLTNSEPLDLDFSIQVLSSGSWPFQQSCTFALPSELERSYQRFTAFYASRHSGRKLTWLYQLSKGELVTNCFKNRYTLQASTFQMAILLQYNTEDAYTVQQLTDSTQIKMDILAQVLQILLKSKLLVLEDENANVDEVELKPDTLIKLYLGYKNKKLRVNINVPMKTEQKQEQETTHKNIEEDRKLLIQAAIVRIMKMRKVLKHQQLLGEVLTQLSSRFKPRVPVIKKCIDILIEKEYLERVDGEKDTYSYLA
Numbers without * were called inactive.

SMILES	RBX1-CUL1 inh
N#C/C(=C\c1ccc([N+](=O)[O-])o1)c1nc(-c2ccc(F)cc2)cs1	-14
CC(C)(C)C(=O)NS(=O)(=O)c1cccs1	3
O=C(CCC1CCCN(C(=O)/C(F)=C/c2ccccc2)C1)N1CCCC1 (configuration not stated)	-3
CC1=C(C#N)C(=O)N(C)C(=O)/C1=C\c1ccc(-c2ccc(C(=O)OC(C)C)cc2)o1	-7
COC(=O)c1ccc2c(c1)C1C=CCC1C(c1ccc([N+](=O)[O-])cc1)N2 (configuration not stated)	2
Cc1c(CC(=O)N[C@@H](C)C(N)=O)c2c(n1CCc1ccccc1)CCCC2=O	4
Cc1nn(-c2nnc(NC3CCCCCC3)nn2)c(C)c1Br	7
COC(=O)C1C(C)=NC(=O)NC1c1cccc(OC)c1 (configuration not stated)	9
CC(C)(C)c1ccc(S(=O)(=O)Nc2ccc(O)c(C(=O)O)c2)cc1	4
CCOC(=O)C1=C(C)N=c2s/c(=C/c3cc(Br)c(O)c(Br)c3)c(=O)n2C1c1ccc(Cl)cc1 (configuration not stated)	83*
Cc1nc(SCCN2CCOCC2)cc(-c2ccccc2)n1	-3
N#C/C(=N/Nc1ccc(Cl)cc1Cl)C(=O)c1ccc(Cl)cc1	-8
CCS(=O)(=O)N1CCC(C(=O)Nc2ccccc2Sc2ccccc2)CC1	6
O=C1NC(=S)NC(=O)C1=Cc1c(OCc2ccc(Br)cc2)ccc2ccccc12	58*
O=C1C=CC2(C=C1)OC(=O)c1ccccc1O2	29*
Cc1ccccc1NC(=O)c1ccc(C2CCCN2)s1 (configuration not stated)	6
CCOC(=O)C1=C(C)N=c2s/c(=C\c3ccc4c(c3)OCO4)c(=O)n2C1c1ccc(OC)cc1 (configuration not stated)	10
COc1cccc(NC(=O)c2ccc(CN3CCCCC3)cc2)c1	2
CCOC(=O)c1c(C)sc(-c2c(-c3ccc4c(c3)OCCO4)[nH]c3c2c(=O)n(C)c(=O)n3C)c1O	33*
CCOc1ccc2nc3cc(NC(=O)c4ccco4)ccc3c(N)c2c1	97*
O=C1NN(c2cccc(Cl)c2)C(=O)/C1=C/c1ccc2c(c1)OCO2	1
O=CN1CCCN(C(=O)c2cc(COc3cccc4cnccc34)on2)CC1	7
COc1ccccc1/C=C1\C(=O)NN(c2cccc(Cl)c2)C1=O	6
O=C1NC(=S)NC(=O)C1=Cc1cc(Cl)ccc1OCc1ccc(C(=O)O)cc1	12
Cc1ccc(C(=O)C2C(=O)C(=O)N(Cc3cccnc3)C2c2cccc(OCc3ccccc3)c2)cc1 (configuration not stated)	4
SMILES	RBX1-CUL1 inh
Cc1ccc(C2C(C#N)C(=N)SC(=N)C2C#N)o1 (configuration not stated)	40*
COc1ccc2c(c1)SC(c1ccc(F)c(F)c1)CCN2CC1CC1 (configuration not stated)	5
COc1cc(NC(=O)/C=C\c2ccc(C)o2)c(OC)cc1Cl	4
O=C(CN1Cc2ccccc2OC(c2ccsc2)C1)NCc1scnc1-c1ccccc1 (configuration not stated)	7
CC1=NN(c2ccccc2)C(=O)C1C=Nc1ccccc1-c1nnc(SCc2ccccc2)[nH]c1=O (configuration not stated)	37*
N#C/C(=N\Nc1c(Cl)cc(Cl)cc1Cl)C(=O)c1ccc(Cl)cc1	82*
COc1cc(C(=O)Oc2ccccc2C(C)=O)cc(OC)c1OC	-6
CN(C)S(=O)(=O)N1CCC(C(=O)NC2CC3CCC2C3)CC1 (configuration not stated)	0
CCOC(=O)C1=C(c2ccccc2)N=c2s/c(=C/c3ccccc3O)c(=O)n2C1c1cccc(OC)c1 (configuration not stated)	1
Cc1ccc(/C=C/C(=O)C2C=CC=CC(=O)C2=O)c(C)c1 (configuration not stated)	0
CCOc1cccc(CNC(C)(C)CO)c1OCc1ccc(Cl)cc1Cl	0
CCOc1ccccc1NC(=O)c1c(OC)cccc1OC	11
CCOc1ccccc1/C=C1\SC(=Nc2ccc(C(=O)OC)cc2)N(C)C1=O	-11
Cn1c2ccccc2c2cc(/C=C/c3nc4ccccc4s3)ccc21	0
NC(=O)c1nn(-c2ccccc2)nc1NC(=O)COc1ccc(Cl)cc1C1CCCCC1	1
Cc1cc2nc(NC(=O)c3ccco3)sc2cc1C	2
CCOc1cc(/C=C2\C(=O)NN(c3ccccc3)C2=O)cc(Cl)c1OCCOc1ccc(C)cc1C	14
COc1ccc(CNC(=O)N=C2CN(CC(C)C)C(=O)c3ccccc32)c(OC)c1	28*
Cc1cc(C)c2c(=O)[nH]c(SCC(=O)c3ccc(O)c(O)c3)nc2n1	4
O=C1S/C(=C\c2ccc(Cl)cc2)C(=O)N1Cc1ccccc1	3
CCOc1cc(C(c2c(C)[nH]n(-c3ccccc3)c2=O)c2c(C)[nH]n(-c3ccccc3)c2=O)ccc1O	39*
CC1=NN(c2nc(-c3ccc(Br)cc3)cs2)C(=O)C1N=Nc1cccc(O)c1 (configuration not stated)	-1
Cc1[nH]n(-c2ccccc2)c(=O)c1C(c1ccc(OCc2ccc(F)cc2)cc1)c1c(C)[nH]n(-c2ccccc2)c1=O	-7
CCN(CC)c1ccc(/C=C2\SC(=Nc3ccc(Cl)c(Cl)c3)NC2=O)o1	29*
CCOC(=O)c1ccc(-c2ccc(/C=C3/C(=O)NN(c4ccc(C)cc4)C3=O)o2)cc1	6
SMILES	RBX1-CUL1 inh
CCc1noc(C)c1C(=O)N1CCN(c2cccc(C(F)(F)F)c2)CC1	10
COc1ccc(Br)cc1C1Sc2ccccc2N=C2c3ccccc3C(=O)C21 (configuration not stated)	-3
CCn1c(O)c(C=C2C(C)=Nc3ccccc32)c(=O)[nH]c1=S	-3
CNCc1cccc(OCc2ccccc2Cl)c1	-4
COC(=O)[C@@H]1C(c2ccccc2)N=C(c2ccccc2)[C@H]1C (some centres not stated)	3
CS(=O)(=O)Oc1ccc2c(-c3ccccc3C(=O)O)c3ccc(=O)c(I)c-3oc2c1I	117*
COc1ccc(C(=O)Nc2ccc3nc(SCC(=O)N4CCOCC4)sc3c2)cc1	5
CCOC(=O)C1=C(C)N=c2s/c(=C\c3cc(Cl)ccc3O)c(=O)n2C1c1ccc(OCC)cc1 (configuration not stated)	6
O=C(O)C#CC12CC3CC(CC(C3)C1)C2	0
O=C1Nc2c(sc3nc(-c4ccccc4)cc(-c4ccc(Cl)cc4)c23)C(=O)C1Br (configuration not stated)	-2
NC(=O)c1ccc(-c2ccc(/C=C3/C(=O)NN(c4ccc(F)cc4)C3=O)o2)cc1	5
COc1ccc(C(C2C(=O)Oc3ccc(C)cc3C2=O)C2C(=O)Oc3ccc(C)cc3C2=O)cc1 (configuration not stated)	69*
CCOC(=O)C1=C(C)N=c2s/c(=C/c3ccc(O)cc3)c(=O)n2C1c1cc(OC)ccc1OC (configuration not stated)	-3
O=C(/C(=N\O)c1ccco1)c1ccco1	11
Cc1c(/C=C2/C(=O)NC(=S)N(c3cccc(Cl)c3Cl)C2=O)c2ccccc2n1C	-5
CC1(C(=O)O)COC(c2ccccc2)OC1 (configuration not stated)	3
COc1cc(/C=C2\C(=O)NN(c3ccc(C)cc3)C2=O)cc(Br)c1O	12
